Screening results: PubChem BioAssay, several laboratories
SENP7 inh – SENP7 protease inhibitors, primary screen, biochemical, luminescence, uHTS; Sentrin-specific protease 7 (Homo sapiens), Q9BQF6; recombinant SENP7, Z-RLRGG-aminoluciferin luminescence, 40 min; inhibition, % at 5 µM; 330,000 compounds, 1.5% hits;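 active = inhibition above about 50% at the single test dose, limit read from the data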;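 note: plate controls were DMSO with enzyme for no effect and no enzyme buffer wells for full effect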
SENP8 block-1 – SENP8 protease inhibitors, primary screen, biochemical, luminescence. Sentrin-specific protease 8 (Homo sapiens), Q96LD8. purified SENP8, Z-RLRGG-aminoluciferin cleavage. inhibition, % at 10 µM. 330,000 compounds, 1.2% hits. AID 2540, 2010; in the data active = inhibition above about 50%
Target sequence (Q96LD8 whole entry, looked up): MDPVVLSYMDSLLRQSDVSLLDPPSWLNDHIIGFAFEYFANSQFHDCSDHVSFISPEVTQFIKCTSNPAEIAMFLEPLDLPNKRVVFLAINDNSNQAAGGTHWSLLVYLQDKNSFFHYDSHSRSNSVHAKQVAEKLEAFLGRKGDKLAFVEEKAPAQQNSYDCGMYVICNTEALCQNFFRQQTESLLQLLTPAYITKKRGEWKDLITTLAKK
HSP90 inh – HSP90 inhibitors, primary screen, cell lysate, luminescence; inhibition, % at 5.6 µM; Heat shock protein HSP 90 (rabbit reticulocyte lysate; luciferase refolding); Rabbit reticulocyte lysate, luciferase refolding luminescence, 3 h; 290,000 compounds, 0.91% hits;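 active = inhibition above the screen-wide mean plus 3 SD, computed separately per campaign, cut at about 16% in these data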;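 note: 0% = DMSO wells and 100% = 60 µM geldanamycin wells; inhibitors lower the luminescence because luciferase stays unfolded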
SENP6 inh – SENP6 protease inhibitors, primary screen, biochemical, luminescence, uHTS | Sentrin-specific protease 6 (Homo sapiens), Q9GZR1 | Recombinant SENP6 catalytic domain, aminoluciferin luminescence | inhibition, % at 10 µM | 330,000 compounds, 1.8% hits;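 active = inhibition above about 50% at the single tested dose, limit read from the data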;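 note: plate controls were DMSO wells with enzyme for no effect and DMSO wells lacking enzyme for full effect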
SENP8 block-2 – human SENP8 protease inhibitors, primary screen, biochemical, fluorescence, Nedd8 protein substrate, uHTS | recombinant SENP8 | 360,000 compounds, 0.64% hits | AID 602440, 2012 | inhibition, % at 20 µM; in the data active = inhibition mostly above about 40%, no sharp cut-off; inactive = mostly below about 27%
LGR2 antag – inhibitors of bursicon-induced LGR2 CRE-luciferase signal, primary screen, cell-based, HEK293, CRE-luciferase reporter, bursicon stimulation; bursicon-stimulated, 4 h; inhibition, % at 9.99 µM; 380,000 compounds, 0.35% hits; AID 720647, 2013;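 active = drop in luminescence signal, shown as inhibition above about 50% in the replicate tests, limit read from the data, passing the limit was not always enough; inconclusive = probably only some replicates passing the limit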;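 note: agonist challenge used bursicon conditioned medium at about half maximal strength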
Numbers without * were called inactive; ? = inconclusive; nt = no result shown. An excerpt weighted towards active compounds, which were near 2.3% of everything screened.

SMILES	SENP7 inh	SENP8 block-1	HSP90 inh	SENP6 inh	SENP8 block-2	LGR2 antag
O=C(O)c1ccc(NC2=C(n3nnc4ccccc43)C(=O)c3ccccc3C2=O)cc1	34.1	45.5	14.7	-1.7	54.6*	17.2
CCOC(=O)c1csc(COc2ccccc2Cl)n1	7.6	5.1	-3.9	7.9	28.7	-21.3
COc1ccc(NC(=O)Nc2ccc3c(c2)C(=O)N([C@@H](C)CO)C[C@H](C)[C@@H](CN(C)S(=O)(=O)c2ccccc2)O3)cc1	nt	nt	nt	nt	nt	8.4
COc1ccc(NC(=O)Nc2ccccc2SC)c(OC)c1	6.5	2.3	-1.4	11.5	8.3	5.9
Fc1ccc2cnc(-c3cccnc3)cc2c1	4.7	-6.1	nt	1.8	5.5	-58.1
CCc1ccc2c(c1)C(=O)c1ccccc1C2=O	83.1*	78.8*	2.3	77.5*	20.5	nt
O=c1oc(-c2ccc([N+](=O)[O-])cc2)nc2ccc(O)cc12	100.0*	95.4*	-1.8	95.1*	6.6	-1.9
CNC(=O)c1ccc(OC2CSC2)cc1	-5.1	1.2	5.5	-19.7	20.9	nt
CN1CCN(C2=C(Cl)C(=O)c3ccccc3C2=O)CC1	nt	nt	nt	nt	73.1*	72.2*
CCCCNc1c(-c2cccc(-c3ccc(OC)cc3)c2)nc2cc(C)ccn12	-1.3	-6.0	nt	10.6	-478.0	91.5*
O=C(OCc1ccc(Cl)cc1)c1cnccn1	-10.7	-20.0	3.9	-11.8	13.4	nt
Cc1ccc(NC(=O)Nc2ccccc2C(N)=O)cc1	95.8*	88.6*	5.0	95.1*	-41.4	-37.3
COc1ccc(N2CCN(C(=O)c3ccc(C)c(Cl)c3)CC2)cc1	0.1	4.6	-2.3	8.7	40.1*	nt
CN1C(=O)c2cc(NC(=O)C3CC3)ccc2OC[C@H]2O[C@@H](CC(=O)O)CC[C@H]21	nt	nt	nt	nt	nt	8.9
COc1ccc(N(C(=O)c2ccncc2)S(=O)(=O)c2ccc3c4c(cccc24)C(=O)N3C)cc1	-0.3	-3.3	3.1	-0.4	-380.0	71.8*
COc1ccc(C2=C(Nc3ccc(C)cc3)c3ccccc3C2=O)cc1	9.7	-1.7	2.7	0.8	23.1	0.4
COc1cccc(-c2ccc([C@@H]3[C@H](CO)N4CCCCN(S(=O)(=O)c5cn(C)cn5)C[C@@H]34)cc2)c1	nt	nt	nt	nt	nt	0.0
O=[N+]([O-])c1ccc2nc(NN=Cc3ccc(O)cc3)sc2c1	nt	nt	nt	nt	-75.0	104.8*
N=C(N)SCc1cn(-c2ccccc2)nc1-c1ccc(Br)cc1	nt	nt	4.6	nt	6.8	100.4*
CCC(=O)N(C)C[C@H]1Oc2cc(/C=C/c3ccccc3)ccc2S(=O)(=O)N([C@@H](C)CO)C[C@@H]1C	nt	nt	nt	nt	nt	12.9
COc1ccc(NS(=O)(=O)c2cc([N+](=O)[O-])ccc2N/N=C\c2c(C)[nH]c3ccccc23)cc1	3.9	16.4	2.2	-0.8	46.9*	-0.5
CN1C(=O)c2cc(NC(=O)C3CCCC3)ccc2OC[C@@H]2O[C@@H](CC(=O)NCC(F)(F)F)CC[C@@H]21	nt	nt	nt	nt	nt	-12.5
Cc1ccccc1CNC(=O)c1ccccc1C(=O)O	5.8	5.2	16.2*	-24.5	25.5	nt
CCCNC(=O)Nc1ccc2c(c1)C(=O)N(C)C[C@H](OC)[C@H](C)CN(Cc1ccccc1)[C@@H](C)CO2	nt	nt	nt	nt	nt	-3.8
CN(C)/C=C1/C(=O)N(c2ccc([N+](=O)[O-])cc2)N=C1c1ccccc1	97.2*	96.1*	-6.2	101.5*	nt	-58.0
CN1CCN(C(=O)C[C@H]2C[C@@H]3c4cc(NC(=O)C5CCC5)ccc4O[C@@H]3[C@H](CO)O2)CC1	nt	nt	nt	nt	nt	4.7
